Test [1] is described as follows: survival rescue of mitochondrial mutant cells in low glucose, primary screen, MELAS cybrids, Rieske KO mouse fibroblasts, CellTiter-Glo (AID 1508586;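 active means mean z-score across replicates of 1.96 or higher in either the MELAS or the Rieske mutant cell line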;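 further: z relative to plate mean and SD of compound and empty wells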).
Test [2] in a line: hESC survival regulators, cell-based (AID 493140).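 Further: cells exposed to compounds for four days before counting.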 The note with it: human embryonic stem cell survival screen; stronger effect = higher value.
Test [3] deals with NAD(+) hydrolase SARM1 (Homo sapiens) (UniProt Q6SZW1). Kind of test: SARM1 TIR NADase inhibitors, cell lysate, NAD-Glo luminescence (AID 1508614;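 active means compound whose remaining NAD level is above about 45 nM, limit read from the data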). The note with it: SAM-TIR HEK293T lysate NADase, at 1 µM, stronger effect = higher value.
Test [4] in a line: phospholipid biosynthesis inhibitors in animal cells, primary screen, cell-based, LOPAC library, screen 4 (AID 1347384). To be noted: phospholipid biosynthesis inhibition screen, at 10 µM.
Test [5] in a line: circadian clock period modulators, cell-based, LOPAC library, luminescence reporter (AID 2774).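 Further: values are relative to mean of DMSO wells on each plate.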 To be noted: circadian reporter cells, at 7 µM, actives lie on both sides.
Test [6] has as its system Hepatitis C virus NS3 helicase. In words: HCV NS3 helicase inhibitors, primary screen, biochemical, fluorescence polarization, LOPAC1280 library (AID 687035; in the data active means inhibition above about 37%). To be noted: Purified HCV NS3 helicase, Cy5-dT15 ssDNA binding fluorescence polarization; stronger effect = higher value; concentration not given here.
The nature of test [7]: Cy5 fluorescence quenching or enhancement artefacts, artefact control for HCV NS3 helicase inhibitor project, biochemical, LOPAC1280 (AID 687037). To be noted: Cy5-DNA-NS3h complex fluorescence interference counterscreen.
The nature of test [8]: growth inhibition of DIPG glioma cells, dose response, cell-based, SU-DIPG-XVII, MIPE5.0, CellTiter-Glo, qHTS (AID 1347060; cut-off not given, nearly all actives have AC50 up to about 26 µM;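 on AC50: cells exposed to compound for 48 hours before viability readout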). The note with it: SU-DIPG-XVII viability, CellTiter-Glo ATP luminescence.
A short description of test [9]: growth inhibition of DIPG glioma cells, dose response, cell-based, JHH-DIPG-1, MIPE4.0, CellTiter-Glo, qHTS (AID 1347062; cut-off not given, nearly all actives have AC50 up to about 27 µM;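 on AC50: cells exposed to compound for two days before readout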). The note with it: JHH-DIPG-1 viability, CellTiter-Glo ATP luminescence.
A short description of test [10]: viability loss in pontine glioma line – cell-based, SU-DIPG-XXV, MIPE5.0, CellTiter-Glo, qHTS, dose response (AID 1347065; cut-off not given, nearly all actives have AC50 up to about 26 µM;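 further: cells exposed to compound for 48 hours before ATP readout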). The note with it: CellTiter-Glo ATP luminescence.
Test [11] can be described thus: SU-DIPG-XXV glioma cell viability, MIPE5.0 library, qHTS (AID 1347068; cut-off not given, nearly all actives have IC50 up to about 30 µM;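 on IC50: cells exposed to compound for 48 hours before viability readout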).
The test system of test [12] is Aerobactin synthetase IucA (Klebsiella pneumoniae). Kind of test: IucA aerobactin synthetase inhibitors, biochemical, Tocris library, absorbance (AID 1345561).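 Further: 100% = enzyme without compound and 0% = no enzyme.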 To be noted: purified IucA enzyme assay, absorbance (OD) read-out; stronger effect = lower value;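 tested at 8 µM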.
The mark [13] stands for this setting: MELAS cybrid survival, CellTiter-Glo 48 h, stronger effect = higher value.
[14] abbreviates: Rieske KO mouse fibroblast survival, CellTiter-Glo 72 h.

“And” between values parts separate entries of the source, which are not always exact repeats. Equal values may be shown once. Results filed as inconclusive are left out. The source made the active and inactive calls. Unless noted, how the calls were made is not given here. Numbered stars: 1 amine (or outer) side, 2 acyl side, 3 side chain; on linkers, the order of the positions; unused ones are H or OH. Bridge positions count the residues as written; N and C are the ends. Square brackets hold non-standard residues; d marks the D form. Peptide text beside a SMILES is read from it. I, II: the chains in the order shown. Actinocin(9to1) = Cc1c2oc3c(C)ccc(C(=O)[*:1])c3nc-2c(C(=O)[*:2])c(N)c1=O; NMeV = CN[CH](C(=O)O)C(C)C; Sar = CNCC(=O)O

NAD(+) hydrolase SARM1 (Homo sapiens), sequence (Q6SZW1 whole entry, looked up): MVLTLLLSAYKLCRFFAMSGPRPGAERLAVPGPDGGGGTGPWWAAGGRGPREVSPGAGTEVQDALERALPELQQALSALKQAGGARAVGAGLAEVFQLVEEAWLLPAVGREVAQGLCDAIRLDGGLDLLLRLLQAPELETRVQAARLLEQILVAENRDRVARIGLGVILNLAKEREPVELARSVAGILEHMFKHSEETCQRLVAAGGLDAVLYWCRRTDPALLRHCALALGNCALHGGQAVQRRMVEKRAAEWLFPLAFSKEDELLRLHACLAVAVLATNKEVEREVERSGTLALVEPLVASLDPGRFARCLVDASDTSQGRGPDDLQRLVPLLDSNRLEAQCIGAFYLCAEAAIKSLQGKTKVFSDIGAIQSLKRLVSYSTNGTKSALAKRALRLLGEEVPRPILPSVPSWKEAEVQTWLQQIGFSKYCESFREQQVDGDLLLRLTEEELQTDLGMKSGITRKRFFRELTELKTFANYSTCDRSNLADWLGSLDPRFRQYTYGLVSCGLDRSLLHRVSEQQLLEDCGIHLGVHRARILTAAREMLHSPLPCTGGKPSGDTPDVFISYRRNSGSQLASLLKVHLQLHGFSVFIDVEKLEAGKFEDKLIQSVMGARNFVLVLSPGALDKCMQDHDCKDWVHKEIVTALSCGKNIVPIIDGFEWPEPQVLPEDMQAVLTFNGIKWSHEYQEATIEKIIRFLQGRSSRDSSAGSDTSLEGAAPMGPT

Consider `Fc1ccc(C2CCNCC2COc2ccc3c(c2)OCO3)cc1` (configuration not stated), for which the values for the z-score in test [1] (setting [13]) and in [1] (setting [14]) were -1.22 (inactive) and 0.964, respectively.
For the compound `C[C@]12CC3CC(N)(C1)C[C@@](C)(C3)C2`, the z-score was -0.593 (inactive) in [1] (setting [13]) and -0.282 in test [1] (setting [14]).
As for `CO[C@H]1/C=C/O[C@@]2(C)Oc3c(C)c(O)c4c(O)c(c5c(c4c3C2=O)NC2(CCN(CC(C)C)CC2)N=5)=NC(=O)/C(C)=C\C=C\[C@H](C)[C@H](O)[C@@H](C)[C@@H](O)[C@@H](C)[C@H](OC(C)=O)[C@@H]1C`, the survival in test [2] was 5.5 (inactive). Moreover, the results for the z-score in test [1] (setting [13]) and in [1] (setting [14]) were 1.35 (inactive) and 1.35, respectively.
Consider `O=C(O)COCCN1CCN([C@H](c2ccccc2)c2ccc(Cl)cc2)CC1`, for which, in test [3], the remaining NAD is 10 nM (inactive).
As for `O=C(OC1C[C@@H]2CC3C[C@H](C1)N2CC3=O)c1c[nH]c2ccccc12` (some centres not stated), in test [4], the compound was called inactive. Besides, the z-score in test [1] (setting [13]) is 0.403 (inactive); in test [1] (setting [14]), -0.707.
With `CN1C2CCC1CC(OC(c1ccccc1)c1ccccc1)C2` (configuration not stated), the period change in [5] was 0.035 h (inactive). Moreover, the inhibition in test [6] is -5% (inactive). The fluorescence ratio (interference) in test [7] was 1 (inactive). For the same compound, in test [4], the result was inactive. The z-score in [1] (setting [13]) was -0.325 (inactive); in test [1] (setting [14]), -0.171.
On to `Cc1c2oc3c(C)ccc(C(=O)NC4C(=O)NC(C(C)C)C(=O)N5CCCC5C(=O)N(C)CC(=O)N(C)C(C(C)C)C(=O)OC4C)c3nc-2c(C(=O)NC2C(=O)NC(C(C)C)C(=O)N3CCCC3C(=O)N(C)CC(=O)N(C)C(C(C)C)C(=O)OC2C)c(N)c1=O` (configuration not stated) (I: TVP[Sar][NMeV] / II: TVP[Sar][NMeV]; ester I:1-I:C, II:1-II:C; linker I:N-II:N via Actinocin(9to1); configuration not given here), for which the AC50 in [8] is 4.07 nM (active); in [10] it was 18.2 nM (active). The call in test [9] was inactive. Moreover, the IC50 in [11] was 72.3 nM (active).
Turning to `CC(C(O)c1ccc(O)cc1)N1CCC(Cc2ccccc2)CC1` (configuration not stated), the period change in test [5] was 0.3 h (inactive). Moreover, in [2], the survival is 3.25 (inactive). Besides, the inhibition in test [6] is -4% (inactive). In test [7], the fluorescence ratio (interference) was 0.9 (inactive). In test [4], the result was inactive. The z-score in [1] (setting [13]) is -0.121 (inactive) and -0.969 (inactive) and -0.489 (inactive); in [1] (setting [14]), -0.18 and -0.279 and 1.18.
In the case of `CCN(CC)C(=O)[C@]1(c2ccccc2)C[C@@H]1CN`, the results for the z-score in test [1] (setting [13]) and in test [1] (setting [14]) were -0.406 (inactive) and -0.158, respectively. Moreover, the remaining NAD in test [3] was 10 nM (inactive).
With `C=C1/C(=C\C=C2/CCC[C@]3(C)[C@@H]([C@H](C)CCCC(C)(C)O)CC[C@@H]23)C[C@@H](O)C[C@@H]1O`, the survival in test [2] was 89.6 (inactive). The compound was classed as inactive in [8] and in [10]. The concentration at half-maximal activity (AC50) in test [9] is 2350 nM (active). For the same compound, the IC50 in test [11] is 23500 nM (active). For the same compound, the z-score in test [1] (setting [13]) is -0.162 (inactive); in test [1] (setting [14]), -0.598.
Take `CCCc1nc(C(C)(C)O)c(C(=O)O)n1Cc1ccc(-c2ccccc2-c2nn[nH]n2)cc1`: the compound was classed as inactive in [8], in test [9], in [10] and in [11]. The figures for the z-score in test [1] (setting [13]) and in test [1] (setting [14]) were 0.347 (inactive) and -0.184, respectively. Further, the remaining NAD in test [3] was 10 nM (inactive).
As to `c1ccc(-c2ccccn2)nc1`, the period change in test [5] is -0.19 h (inactive). Further, the inhibition in test [6] is -3% (inactive). Besides, the fluorescence ratio (interference) in [7] was 1 (inactive). For the same compound, the compound was called inactive in test [4].
With `CN(C)CC/C=C1/c2ccccc2COc2ccccc21`, in [12], the remaining activity is 123% (inactive).
The same measure, in the same setting: to `COc1cc(N)c(Cl)cc1C(=O)N[C@@H]1CCN(CCCOc2ccc(F)cc2)C[C@@H]1OC` belongs 111% (inactive).
`COCCCCC(=NOCCN)c1ccc(C(F)(F)F)cc1`: the z-score is 0.785 (inactive) and -0.408 (inactive) in [1] (setting [13]); 0.468 and -0.05 in test [1] (setting [14]).
With `C[C@]12C=CC(=O)C=C1CC[C@@H]1[C@@H]2[C@@H](O)C[C@@]2(C)[C@H]1CC[C@]2(O)C(=O)COC(=O)CCC(=O)O`, the remaining NAD in test [3] was 10 nM (inactive).
In the case of `CCN(CC)CCOc1ccc(C(=C(Cl)c2ccccc2)c2ccccc2)cc1`, the values for the z-score in test [1] (setting [13]) and in test [1] (setting [14]) were -0.453 (inactive) and -0.778, respectively. Further, the remaining NAD in test [3] was 10 nM (inactive).

(Values after PubChem BioAssay.)
